Screening data as filed in PubChem BioAssay.
An excerpt weighted towards active compounds, which were near 10% of everything screened.
KB-3-1 cytotox: KB-3-1 parental cell cytotoxicity; hit rate 1.4% among 400,000; Potency, µM (titrated, usually from 46.1 µM), hits mostly cytotoxic; KB-3-1 viability, CellTiter-Glo ATP luminescence, 72 h; AID 1347075; also: % is scaled to controls: 0 for no effect and ±100 for the full control effect; nearly all actives have a fitted effect of over 60% in size
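Viability of parental KB-3-1 cells, measured by CellTiter-Glo luminescence, followed a 72 h incubation at 37 °C with pinned compounds in phenol-red-free DMEM containing 10% FBS.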
VP16 counter: counter-screen for ROR gamma inhibitors: Gal4-VP16 reporter; Drosophila S2 Gal4-VP16 UAS-luciferase, luminescence, 20 h; Potency, µM (highest dose often 53.6 µM), for the others: top-dose activity, negative = inhibition, actives largely listed as inhibitors; hit rate 3.5% among 310,000; AID 2546;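 also: Gal4-VP16 expression switched on by copper sulfate through the metallothionein promoter; % is scaled to controls: 0 for no effect and ±100 for the full control effect; nearly all actives have a fitted effect of over 50% in size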
SW480 rerep: induces DNA re-replication in SW480 colon adenocarcinoma cells | SW480 DNA re-replication, Hoechst DNA content imaging, 48 h | Potency, µM (doses to about 46.1 µM), for the others: at the highest dose re-replication activation, hits mostly activators | hit rate 1.8% among 340,000 | AID 624297; also: % of control where 0% means no effect; nearly all actives have a fitted effect of over 55% in size
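Per well, 250 cells were exposed to pinned compound for 48 hr. Nuclear DNA was visualised with Hoechst (40 min, 37 C) and total object intensity recorded by fluorescence scanning.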
MCF10A rereplic: induces DNA re-replication in MCF 10a normal breast cells; AID 624296; Potency, µM (titrated, usually from 46.1 µM), inactives show top-dose activity, positive = re-replication, usual class: activators; hit rate 2.9% among 350,000; MCF 10A DNA re-replication, Hoechst nuclear intensity, 48 h; also: % of control where 0% means no effect; nearly all actives have a fitted effect of over 50% in size
RORgamma inh: blocks mouse ROR gamma transcriptional activity. P51450. Drosophila S2 Gal4-RORgamma UAS-luciferase reporter, 20 h. Potency, µM (doses to about 53.6 µM), without a hit: at the highest dose activity change, negative = inhibition, hits mostly inhibitors. hit rate 5.4% among 310,000. AID 2551; also: % is scaled to controls: 0 for no effect and ±100 for the full control effect; nearly all actives have a fitted effect of over 60% in size
Target sequence (P51450 whole entry, looked up, the tested form may be a part): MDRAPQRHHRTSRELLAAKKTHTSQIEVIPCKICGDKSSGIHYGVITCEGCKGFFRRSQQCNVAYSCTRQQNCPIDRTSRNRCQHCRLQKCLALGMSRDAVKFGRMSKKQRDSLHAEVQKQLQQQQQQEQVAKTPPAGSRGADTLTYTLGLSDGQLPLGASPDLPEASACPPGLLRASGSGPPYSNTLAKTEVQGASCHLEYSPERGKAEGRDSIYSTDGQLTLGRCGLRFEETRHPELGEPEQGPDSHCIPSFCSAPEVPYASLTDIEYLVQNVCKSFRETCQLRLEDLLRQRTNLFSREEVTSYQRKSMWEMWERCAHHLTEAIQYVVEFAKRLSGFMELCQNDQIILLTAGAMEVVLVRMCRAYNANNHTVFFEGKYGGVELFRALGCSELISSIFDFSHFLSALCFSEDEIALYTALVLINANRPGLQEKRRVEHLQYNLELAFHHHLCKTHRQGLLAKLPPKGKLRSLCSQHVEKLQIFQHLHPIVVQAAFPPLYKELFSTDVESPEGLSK
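Using a luciferase readout, inhibitors were identified by reduced reporter activity in Drosophila cells coexpressing a copper-inducible Gal4–ROR gamma fusion and UAS-driven Photinus luciferase, incubated 20 hr after 700 uM copper sulfate.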
KB-V1 cytotox: kills drug-selected multidrug resistant KB-V1 cells. KB-V1 MDR cells viability, CellTiter-Glo, 72 h. Potency, µM (doses to about 46.1 µM), usual class: cytotoxic. hit rate 3.4% among 400,000. AID 1347076; also: % is scaled to controls: 0 for no effect and ±100 for the full control effect; nearly all actives have a fitted effect of over 60% in size
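KB-V1 MDR subline cells in DMEM (phenol-red free, 10% FBS) exposed to compounds in qHTS concentration series for 72 h at 37 degrees C. Viability read by CellTiter-Glo luminescence; concentration-effect curves fitted after normalization and correction.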
The depositor's hits bear a star; i = inactive; u = inconclusive; x = not tested or not shown; [ ] = remark or other dose. Calls follow the shape of the dose curve; as a rule, active = well fitted curve in the direction sought with a large enough effect; inconclusive = small, poorly fitted or top-dose-only effect, or another doubt; inactive = no such curve, though single readings can be large; an effect the other way counts as inactive or inconclusive. Potency is read from the fitted curve at half-maximal effect.

SMILES	KB-3-1 cytotox	VP16 counter	SW480 rerep	MCF10A rereplic	RORgamma inh	KB-V1 cytotox
O=C(Nc1nnc(-c2ccncc2)s1)NC12CC3CC(CC(C3)C1)C2	i	x	x	x	x	i
COc1cc(C(=O)NC(=S)NNC(=O)[C@H]2C[C@@H]2c2ccccc2)cc(OC)c1OC	i	-14%	13%	14%	11µM*	i
Fc1ccc(-c2csc(-c3ccncc3)n2)cc1	i	6%[10 µM]	-2%	-3%	2%	i
CCOc1cc(/C=N/Nc2cc(C)nc(-n3nc(C)cc3C)n2)ccc1O	i	18µM*	u	u	u	i
C=CCOc1ccc(-c2n[nH]c(=S)o2)cc1	i	-22%	0%	0%	11µM*	i
COc1ccc2c(c1)OC[C@H]1[C@H]2N2C(=O)c3ccccc3NC(=O)[C@@]2(C)[C@H]1c1ccccc1	21µM*	x	u	83%	x	u
O=C(/C=C/Sc1ccccc1)c1ccc(Cl)cc1	i	14µM*	17%	-2%	u	i
CNC(=O)c1ccc2nc(-c3ccco3)c(-c3ccco3)nc2c1	i	x	x	x	x	i
CCN(CCCNC(=O)c1nn(-c2ccc(OC)c(Cl)c2)c(=O)c2c1c1ccccc1n2C)c1ccccc1	i	x	x	x	x	i
O=C1[C@H](Cc2ccccc2)NC/C=C\C[C@@H](c2ccco2)N1Cc1ccccc1	i	x	x	x	x	i
CCOC(=O)/C(C#N)=C/c1ccc(OCC(=O)Nc2ccc(C)c(C)c2)c(OC)c1	i	-7%	-5%	0%	-1%	i
CCN(CC)C(=O)CSc1nc2c(sc(=S)n2Cc2ccco2)c(=O)n1-c1ccccc1	i	1%	13%	5%	u	8.2µM*
N#Cc1cccc(C2CC(OCCF)=CC(=O)O2)c1 (configuration not stated)	i	x	x	x	x	i
CCCC/C=C/[C@H](c1ccccc1)[C@H](CO)Cc1ccccc1	x	-13%	x	x	22%	x
CCOC(=O)c1ccc(N2C(=O)c3n[nH]c(C)c3C2c2ccc(OC)cc2)cc1 (configuration not stated)	i	-3%	-13%	u	-10%[10 µM]	5.2µM*
CC(=O)c1cccc(NC(=O)CN2C(=O)c3cccnc3Sc3ccccc32)c1	i	x	x	x	x	i
C#CCOC(=O)c1ccccc1C(=O)OCC#C	i	-10%	-2%	-2%	5%	i
Cc1ccc(Sc2ncccc2N)cc1	i	x	21µM*	u	x	i
COc1cc(NC(=O)CCC(=O)N2CCN(S(=O)(=O)c3ccc(C)cc3)CC2)cc(OC)c1	i	x	10%	10%	x	18µM*
CC(=O)N(/N=C1\Sc2ccccc2C1=O)c1cccc(C)c1	i	u	1%	17%	7.1µM*	i
COCCn1c(N)c(N(Cc2ccccc2)C(=O)C(C)Oc2ccc(Br)cc2)c(=O)[nH]c1=O (configuration not stated)	i	x	x	x	x	i
CCOC(=O)COc1ccc(C)cc1C(=O)c1ccn2nc(-c3ccc(Cl)cc3)cc2n1	i	x	x	x	x	i
N#Cc1cc(C#N)c(N2CCN(c3cccc(Cl)n3)CC2)nc1N	i	u	20%	3.3µM*	u	18µM*
COc1cc(C2Nc3cc(C)c(C)cc3NC3=C2C(=O)CC(C)(C)C3)ccc1OC(C)=O (configuration not stated)	i	8%	12%	9%	7%	u
COc1ccc2c(C)cc(SCc3c(C)noc3C)nc2c1	i	5%	u	12µM*	-16%	i
SMILES	KB-3-1 cytotox	VP16 counter	SW480 rerep	MCF10A rereplic	RORgamma inh	KB-V1 cytotox
CCc1ccccc1S(=O)(=O)Cc1ccc(C(=O)NCCc2ccc(C)cc2)o1	i	x	x	x	x	u
COc1ccc(CCNC(=O)CSc2nnc(-c3ccc(C)cc3)c(-c3ccc(C)cc3)n2)cc1OC	i	x	x	x	x	i
CCOC(=O)C(C)Oc1cccc2c(=O)n(CC(=O)NCc3ccc(F)cc3)ccc12 (configuration not stated)	1.3µM*	-4%	u	u	4%	1.3µM*
O=C(/C=C/c1cccs1)N1CCN(c2ccc(O)cc2)CC1	u	-5%[10 µM]	u	16µM*	-2%	i
O=C(c1csc2ccccc12)N1CCN(c2ccc(Cl)c(Cl)c2)CC1	i	u	2%	-186%[0.0737 µM]	u	i
Cc1cc(/C=N/NC(=O)c2cccc([N+](=O)[O-])c2)c(C)n1-c1ccccc1	i	4.5µM*	-3%	9%	3.5µM*	u
O=C(c1ccccc1)N(Cc1ccc2c(c1)OCO2)Cc1nc2ccccc2c(=O)[nH]1	i	-14%	13%	10%	0%[10 µM]	i
N#Cc1ncc(-c2ccc3c(c2)OCCOCCOCCOCCOCCO3)nc1C#N	i	4.5µM*	-3%	4%	11µM*	i
Cc1cccc2cc3c(NC(=O)C(C)C)nn(C)c3nc12	i	-18%	u	u	2%	i
CCCCn1c(N)c(S(=O)(=O)c2ccc(C)cc2)c2nc3ccccc3nc21	u	-23%	0.65µM*	3.7µM*	u	u
COc1ccc(-c2nnc(SCCOc3ccccc3C)o2)cc1OC	i	x	x	x	x	i
Cc1ccc(-c2nc3cc(C(C)C)ccc3o2)cc1NC(=O)c1cc([N+](=O)[O-])ccc1N1CCOCC1	i	x	x	x	x	i
CCn1c(=O)cc(SCC(=O)NCCc2cccc(C)c2)c2ccccc21	i	x	x	x	x	i
COC(=O)[C@@H]1CC[C@H](C)[C@@H](c2ccc(C)cc2)N1C(=O)c1ccc(/C=N\OCC[C@@H]2C=C[C@H](OC(C)=O)[C@H](COC(C)=O)O2)cc1	x	4%[10 µM]	x	x	17%[10 µM]	x
COc1ccc(NC(=S)/N=C(\N)Nc2nc(C)c3ccccc3n2)cc1	i	4.5µM*	-50%	u	1µM*	u
CS(=O)(=O)N1CCC2(CCN(c3ccccn3)CC2)CC1	x	-1%	x	x	-5%	x
c1coc(-c2nn3c(Cn4nnc5ccccc54)nnc3s2)c1	i	7%	-8%	u	-25%	13µM*
COc1ccc(/C=C/C(=O)NC(=S)Nc2ccccc2C(=O)NC2CCCCC2)cc1	i	-11%	4.1µM*	18µM*	14µM*	u
CCCN1C2CCCC1CC(NC(=S)NCCCOCC)C2 (configuration not stated)	i	-5%	-11%	-1%	-17%	8.2µM*
NCCCCCc1nnc(SCc2ccc(Cl)cc2Cl)o1	i	5.6µM*	-3%	8%	8.9µM*	i
CCOc1ccc(N=C(NN)c2ccc3ccccc3n2)cc1	i	u	13%	12%	10µM*	i
